Hits are enriched below; roughly 4% of the tested compounds scored in any of these assays.
GDH-TPI counter-1 – counter-screen for M. tuberculosis FBA inhibitors: GDH-TPI coupled enzymes. inhibition, % at 4.8 µM. actives 1.2% (n = 360,000). GDH-TPI coupled enzyme counterscreen, NADH absorbance. AID 588335; in the data active = inhibition above about 30%;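 note: 0% = DMSO wells and 100% = wells lacking the enzyme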
Rv3671c inh – inhibits the M. tuberculosis serine protease Rv3671c. P9WHR9. inhibition, % at 5.96 µM. actives 0.048% (n = 320,000). AID 2606; in the data active = inhibition above about 38%;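 note: extracellular domain of Rv3671c used as enzyme; 0% = enzyme with DMSO and 100% = no enzyme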
Target sequence (P9WHR9 whole entry, looked up, the tested form may be a part): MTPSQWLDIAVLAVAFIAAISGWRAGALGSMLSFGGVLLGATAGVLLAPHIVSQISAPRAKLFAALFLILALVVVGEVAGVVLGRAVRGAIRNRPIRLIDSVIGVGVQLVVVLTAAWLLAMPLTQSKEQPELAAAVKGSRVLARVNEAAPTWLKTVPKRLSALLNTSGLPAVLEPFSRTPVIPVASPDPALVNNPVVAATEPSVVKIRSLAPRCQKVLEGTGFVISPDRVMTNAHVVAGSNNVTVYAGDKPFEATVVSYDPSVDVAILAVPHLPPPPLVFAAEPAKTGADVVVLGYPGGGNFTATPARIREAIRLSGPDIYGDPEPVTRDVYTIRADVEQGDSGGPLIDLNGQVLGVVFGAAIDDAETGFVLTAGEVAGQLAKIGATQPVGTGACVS
RecA intein inh – blocks M. tuberculosis RecA intein splicing | P9WHJ3 | cell-free RecA intein splicing, fluorescence | inhibition, % (concentration not given with the values) | actives 0.75% (n = 290,000) | AID 2221; in the data active = inhibition above about 30%;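 note: 0% = vehicle wells and 100% = reference inhibitor control wells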
FBA Mtb inh – Mtb fructose-bisphosphate aldolase inhibition. P9WQA3. purified M. tuberculosis FBA, fluorescence read-out. inhibition, % at 1 µM. actives 2.3% (n = 360,000). AID 588726;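 note: 0% = vehicle and 100% = reference inhibitor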
Mtb bLac sens – beta-lactam sensitization of Mtb H37Rv; M. tuberculosis H37Rv growth with meropenem, percent inhibition; inhibition, % at 25 µM; actives 0.27% (n = 330,000); AID 434955; call rule not given here;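 note: growth measured after seven days incubation then overnight dye step; 0% = bacteria only wells and 100% = bacteria with antibiotic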
Mtb UGM inh – Mtb UDP-galactopyranose mutase inhibition | P9WIQ1 | inhibition, % at 10 µM | purified UGM, fluorescence polarization probe displacement | actives 0.06% (n = 320,000); in the data active = inhibition above about 10%, passing the limit was not always enough
Mtb FBA inh conf – confirmation of M. tuberculosis fructose-bisphosphate aldolase inhibitors | actives 78% (n = 5,600) | shares compounds with FBA Mtb inh | inhibition, % at 1 µM | purified M. tuberculosis FBA, fluorescence read-out;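 note: 0% = vehicle wells and 100% = reference inhibitor wells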
GDH-TPI counter-2 – counter-screen for M. tuberculosis FBA inhibitors: GDH-TPI coupled enzyme inhibition. AID 652141. GDH-TPI coupled enzyme counterscreen, fluorescence. shares compounds with FBA Mtb inh. inhibition, % at 1 µM. actives 81% (n = 5,600); in the data active = inhibition above about 10%
The depositor's hits bear a star. Cut-off read from the data, not from the text of the source, unless noted: active = inhibition above about 27%; inactive = the rest.

Screening CN1c2cccc3cccc(c23)N(C)C1(C)C returned GDH-TPI counter-1 16, Rv3671c inh -6, RecA intein inh -5, FBA Mtb inh 72*, Mtb bLac sens -2, Mtb UGM inh -6, Mtb FBA inh conf 1 and GDH-TPI counter-2 4.
`C=CCSC1=NC(=O)/C(=C/c2cccs2)S1` gave GDH-TPI counter-1 28, Rv3671c inh 0, FBA Mtb inh -1, Mtb bLac sens -1 and Mtb UGM inh 1.
For CCCCc1nc(N2CCOCC2)c(C#N)c2c1COC(C)(C)C2 the results were GDH-TPI counter-1 6, Rv3671c inh -9, RecA intein inh 7, FBA Mtb inh 35*, Mtb bLac sens 17, Mtb UGM inh -1, Mtb FBA inh conf -3 and GDH-TPI counter-2 -6.
`c1ccc2oc(-c3ccc4nc[nH]c4c3)nc2c1` gave GDH-TPI counter-1 9, Rv3671c inh 3, RecA intein inh -3, FBA Mtb inh 60*, Mtb bLac sens 55, Mtb UGM inh 0, Mtb FBA inh conf active and GDH-TPI counter-2 169*.
Cn1c(/C=N/c2nc3ccccc3[nH]2)nc2ccccc21 was read as GDH-TPI counter-1 10, Rv3671c inh 1, RecA intein inh -2, FBA Mtb inh 6 and Mtb UGM inh -2.
CCC(=O)NCCCNc1nc2c(C)cccc2cc1C#N was read as GDH-TPI counter-1 -3, Rv3671c inh 3, FBA Mtb inh 38*, Mtb bLac sens -11, Mtb UGM inh 2, Mtb FBA inh conf 142* and GDH-TPI counter-2 102*.
Cc1c(CCO)c(=O)[nH]n1S(=O)(=O)c1ccc(Cl)cc1Cl was read as GDH-TPI counter-1 -10, Rv3671c inh 4, RecA intein inh -1, FBA Mtb inh 0, Mtb bLac sens -5 and Mtb UGM inh 4.
Screening Cn1c(NCCO)nc2c(c1=O)C1(CCCCC1)Cc1ccccc1-2 returned GDH-TPI counter-1 1, Rv3671c inh -3, RecA intein inh 5, FBA Mtb inh 70*, Mtb bLac sens 0, Mtb UGM inh 0, Mtb FBA inh conf active and GDH-TPI counter-2 active.
`Fc1cccc(-c2cncc(N3CCN(CCN4CCCC4)CC3)n2)c1` gave GDH-TPI counter-1 6 and FBA Mtb inh 1.
CCCCNc1nc2sc3c(c2c(=O)n1-c1cccc(Cl)c1)CCN(C)C3 was read as GDH-TPI counter-1 21, Rv3671c inh 0, RecA intein inh -6, FBA Mtb inh 52*, Mtb bLac sens 19, Mtb UGM inh 1, Mtb FBA inh conf 190* and GDH-TPI counter-2 140*.
COc1ccc(-c2oc3ccccc3c(=O)c2OCC(=O)O)cc1 was read as GDH-TPI counter-1 35*, Rv3671c inh 5, RecA intein inh -3, FBA Mtb inh 98*, Mtb bLac sens 1, Mtb UGM inh 7, Mtb FBA inh conf active and GDH-TPI counter-2 163*.
CCc1ccc2oc(-c3ccc(NC(C)=O)cc3)nc2c1 was read as GDH-TPI counter-1 -5, Rv3671c inh -17, RecA intein inh 1, FBA Mtb inh 69*, Mtb bLac sens 16, Mtb UGM inh 2, Mtb FBA inh conf 181* and GDH-TPI counter-2 126*.
Screening CC1=NN(c2cc(Cl)c(S(=O)(=O)O)cc2Cl)C(=O)C1 returned GDH-TPI counter-1 13 and FBA Mtb inh -1.
Screening COc1cc2cc(CN(Cc3nnnn3Cc3ccco3)C3CCCCC3)c(=O)[nH]c2cc1OC returned GDH-TPI counter-1 9, Rv3671c inh -1, RecA intein inh -25, FBA Mtb inh 40*, Mtb bLac sens -6, Mtb UGM inh 0, Mtb FBA inh conf 63* and GDH-TPI counter-2 53*.
`O=C1NC(=O)c2c(NC(=O)C3CCCO3)cccc21` (configuration not stated) gave GDH-TPI counter-1 16, Rv3671c inh -5, RecA intein inh 1, FBA Mtb inh 36*, Mtb bLac sens 4, Mtb UGM inh -2, Mtb FBA inh conf 97* and GDH-TPI counter-2 88*.
Screening CCn1c(=O)c2cc(C(=O)N(C)CC(OC)OC)sc2c2ccccc21 returned GDH-TPI counter-1 21, Rv3671c inh -10, RecA intein inh 1, FBA Mtb inh 35*, Mtb bLac sens -11, Mtb UGM inh -2, Mtb FBA inh conf active and GDH-TPI counter-2 active.
Screening C=CCOC(=O)Nc1c(C(=O)OC)[nH]c2ccc(Cl)cc12 returned GDH-TPI counter-1 17, Rv3671c inh -1, RecA intein inh 3, FBA Mtb inh 40*, Mtb bLac sens 2, Mtb UGM inh 0, Mtb FBA inh conf 0 and GDH-TPI counter-2 -3.
For COc1ccc2[nH]c(=O)c(CN(Cc3ccco3)Cc3nnnn3Cc3ccccc3)cc2c1 the results were GDH-TPI counter-1 5, Rv3671c inh -18, RecA intein inh -4, FBA Mtb inh 10, Mtb bLac sens -8 and Mtb UGM inh 4.
`CC1CC(C)CN(c2oc(-c3ccccc3F)nc2C#N)C1` (configuration not stated) gave GDH-TPI counter-1 10, Rv3671c inh 7, RecA intein inh -3, FBA Mtb inh 60*, Mtb bLac sens 1, Mtb UGM inh -2, Mtb FBA inh conf 101* and GDH-TPI counter-2 78*.
COc1ccccc1N1CCN(C(=O)c2cccc3c(=O)c(C)c(-c4ccccc4)oc23)CC1 was read as GDH-TPI counter-1 5, Rv3671c inh -2, RecA intein inh 1, FBA Mtb inh 0, Mtb bLac sens 0 and Mtb UGM inh 1.
`COc1cc2cc(CN(CCO)S(=O)(=O)c3ccccc3)c(=O)[nH]c2cc1OC` gave GDH-TPI counter-1 38*, Rv3671c inh 1, RecA intein inh -1, FBA Mtb inh 38*, Mtb bLac sens 0, Mtb UGM inh -2, Mtb FBA inh conf 88* and GDH-TPI counter-2 71*.
Screening CCSc1nnc(NC(=O)C2CCN(C(=O)c3ccc(F)cc3)CC2)s1 returned GDH-TPI counter-1 -8, Rv3671c inh 1, FBA Mtb inh 0, Mtb bLac sens -10 and Mtb UGM inh 5.
For CCCOc1ncnc2c1[nH]c1ccc(C)cc12 the results were Rv3671c inh -12, Mtb bLac sens -1 and Mtb UGM inh 0.
Cn1cc(C(=O)N/N=C/c2cccc(O)c2)ccc1=O was read as GDH-TPI counter-1 5, Rv3671c inh -8, RecA intein inh 0, FBA Mtb inh -1, Mtb bLac sens 1 and Mtb UGM inh -2.

From PubChem
